Experimental data taken from ChEMBL document CHEMBL1961873, “Compounds: GSK PKIS; Assays: Nanosyn kinase panel” (2012).
Several values for one entry are separate records, joined by “and”; a condition that tells them apart may be missing. Equal values may be shown once.

What was measured:
[1] = target: Casein kinase I isoform gamma-2 (Homo sapiens) (UniProt P78368); details: at 1 µM
[2] = target: Casein kinase I isoform gamma-3 (Homo sapiens) (UniProt Q9Y6M4); details: at 0.1 µM
[3] = target: Casein kinase I isoform gamma-3 (Homo sapiens) (UniProt Q9Y6M4); details: at 1 µM
[4] = target: Cyclin-dependent kinase 1 (Homo sapiens) (UniProt P06493); details: at 0.1 µM
[5] = target: Cyclin-dependent kinase 1 (Homo sapiens) (UniProt P06493); details: at 1 µM
[6] = target: Cyclin-dependent kinase 2 (Homo sapiens) (UniProt P24941); details: at 0.1 µM
[7] = target: Cyclin-dependent kinase 2 (Homo sapiens) (UniProt P24941); details: at 1 µM
[8] = target: Cyclin-dependent kinase 2 (Homo sapiens) (UniProt P24941); details: at 0.1 µM; remark: listed apart in the source
[9] = target: Cyclin-dependent kinase 2 (Homo sapiens) (UniProt P24941); details: at 1 µM; remark: listed apart in the source
[10] = target: T1, CDK3/Cyclin E (Homo sapiens) (UniProt P24864+Q00526); details: at 0.1 µM
[11] = target: T1, CDK3/Cyclin E (Homo sapiens); details: at 1 µM
[12] = target: Cyclin-dependent kinase 4 (Homo sapiens) (UniProt P11802); details: at 0.1 µM
[13] = target: Cyclin-dependent kinase 4 (Homo sapiens) (UniProt P11802); details: at 1 µM
[14] = target: Cyclin-dependent kinase 5 (Homo sapiens) (UniProt Q00535); details: at 0.1 µM
[15] = target: Cyclin-dependent kinase 5 (Homo sapiens) (UniProt Q00535); details: at 1 µM
[16] = target: Cyclin-dependent kinase 6 (Homo sapiens) (UniProt Q00534); details: at 0.1 µM
[17] = target: Cyclin-dependent kinase 6 (Homo sapiens) (UniProt Q00534); details: at 1 µM
[18] = target: Dual specificity protein kinase CLK2 (Homo sapiens) (UniProt P49760); details: at 0.1 µM
[19] = target: Dual specificity protein kinase CLK2 (Homo sapiens) (UniProt P49760); details: at 1 µM
[20] = target: Dual specificity protein kinase CLK3 (Homo sapiens) (UniProt P49761); details: at 0.1 µM
Dual specificity protein kinase CLK3 (Homo sapiens), sequence (P49761 whole entry, looked up): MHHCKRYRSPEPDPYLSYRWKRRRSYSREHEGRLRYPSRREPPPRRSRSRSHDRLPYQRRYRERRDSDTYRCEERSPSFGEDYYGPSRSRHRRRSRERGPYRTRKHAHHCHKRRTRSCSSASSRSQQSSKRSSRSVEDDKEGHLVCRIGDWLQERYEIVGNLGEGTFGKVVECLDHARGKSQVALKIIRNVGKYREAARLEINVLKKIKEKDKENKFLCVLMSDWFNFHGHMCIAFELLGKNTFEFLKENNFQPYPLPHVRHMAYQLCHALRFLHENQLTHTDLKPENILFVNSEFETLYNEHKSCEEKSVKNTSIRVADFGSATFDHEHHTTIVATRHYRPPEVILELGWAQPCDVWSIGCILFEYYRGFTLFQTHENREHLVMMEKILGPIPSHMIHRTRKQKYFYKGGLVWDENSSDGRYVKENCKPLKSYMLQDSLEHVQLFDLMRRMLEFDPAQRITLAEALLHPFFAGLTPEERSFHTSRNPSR

Cyclin-dependent kinase 6 (Homo sapiens), sequence (Q00534 whole entry): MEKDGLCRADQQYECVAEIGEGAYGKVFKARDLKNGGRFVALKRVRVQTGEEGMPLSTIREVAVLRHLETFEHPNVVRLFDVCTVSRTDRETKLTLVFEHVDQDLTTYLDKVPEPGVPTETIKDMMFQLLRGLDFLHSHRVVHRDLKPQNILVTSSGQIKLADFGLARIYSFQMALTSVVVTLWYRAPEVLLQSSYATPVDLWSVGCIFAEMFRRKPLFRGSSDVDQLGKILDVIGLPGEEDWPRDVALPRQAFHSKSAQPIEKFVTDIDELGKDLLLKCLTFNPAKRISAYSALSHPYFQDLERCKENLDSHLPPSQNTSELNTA
Dual specificity protein kinase CLK2 (Homo sapiens), sequence (P49760 whole entry, looked up): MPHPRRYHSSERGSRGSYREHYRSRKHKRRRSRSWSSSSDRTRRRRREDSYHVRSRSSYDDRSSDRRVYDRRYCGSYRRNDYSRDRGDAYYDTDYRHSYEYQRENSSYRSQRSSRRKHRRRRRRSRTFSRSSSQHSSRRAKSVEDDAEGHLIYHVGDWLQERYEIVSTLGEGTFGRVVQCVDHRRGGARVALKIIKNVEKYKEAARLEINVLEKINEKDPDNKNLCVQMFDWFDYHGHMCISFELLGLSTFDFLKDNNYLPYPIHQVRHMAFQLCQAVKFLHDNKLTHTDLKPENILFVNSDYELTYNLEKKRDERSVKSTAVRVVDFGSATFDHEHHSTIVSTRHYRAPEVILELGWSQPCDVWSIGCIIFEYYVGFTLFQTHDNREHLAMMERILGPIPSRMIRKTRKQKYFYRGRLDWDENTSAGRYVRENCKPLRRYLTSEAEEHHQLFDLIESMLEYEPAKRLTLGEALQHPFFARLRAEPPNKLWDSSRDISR
Casein kinase I isoform gamma-3 (Homo sapiens), sequence (Q9Y6M4 whole entry, looked up, canonical isoform): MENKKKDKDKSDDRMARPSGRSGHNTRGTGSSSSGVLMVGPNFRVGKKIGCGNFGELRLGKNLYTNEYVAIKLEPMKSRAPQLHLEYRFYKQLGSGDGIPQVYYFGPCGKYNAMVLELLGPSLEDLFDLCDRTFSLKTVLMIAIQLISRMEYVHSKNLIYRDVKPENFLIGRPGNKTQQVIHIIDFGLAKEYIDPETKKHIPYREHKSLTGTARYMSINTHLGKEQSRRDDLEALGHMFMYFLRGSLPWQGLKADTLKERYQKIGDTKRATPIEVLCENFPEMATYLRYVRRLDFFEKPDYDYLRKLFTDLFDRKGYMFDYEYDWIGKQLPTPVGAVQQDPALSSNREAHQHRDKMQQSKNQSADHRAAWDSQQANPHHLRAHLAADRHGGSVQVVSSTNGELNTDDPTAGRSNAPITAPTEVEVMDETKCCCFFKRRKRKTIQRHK
Cyclin-dependent kinase 1 (Homo sapiens), sequence (P06493 whole entry, looked up): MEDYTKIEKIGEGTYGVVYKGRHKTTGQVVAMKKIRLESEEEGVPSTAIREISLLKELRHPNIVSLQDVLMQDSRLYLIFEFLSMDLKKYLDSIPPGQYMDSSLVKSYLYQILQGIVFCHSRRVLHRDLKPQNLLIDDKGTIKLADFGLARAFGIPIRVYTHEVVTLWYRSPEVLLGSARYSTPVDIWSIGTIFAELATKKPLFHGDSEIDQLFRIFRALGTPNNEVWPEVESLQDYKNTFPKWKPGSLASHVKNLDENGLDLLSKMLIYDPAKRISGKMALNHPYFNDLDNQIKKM
T1 sequence (P24864 whole entry, looked up): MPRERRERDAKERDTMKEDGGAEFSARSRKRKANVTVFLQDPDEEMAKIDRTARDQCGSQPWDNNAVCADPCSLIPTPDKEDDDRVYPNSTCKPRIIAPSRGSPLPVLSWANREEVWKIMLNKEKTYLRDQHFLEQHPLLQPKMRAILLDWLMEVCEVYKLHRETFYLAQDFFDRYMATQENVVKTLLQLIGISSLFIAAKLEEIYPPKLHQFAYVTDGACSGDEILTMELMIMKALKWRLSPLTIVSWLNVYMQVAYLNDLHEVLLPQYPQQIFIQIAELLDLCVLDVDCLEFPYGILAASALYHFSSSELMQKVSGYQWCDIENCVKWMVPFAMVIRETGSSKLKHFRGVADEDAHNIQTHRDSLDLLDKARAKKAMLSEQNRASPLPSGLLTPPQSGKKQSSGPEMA
T1 sequence (Q00526 whole entry, looked up): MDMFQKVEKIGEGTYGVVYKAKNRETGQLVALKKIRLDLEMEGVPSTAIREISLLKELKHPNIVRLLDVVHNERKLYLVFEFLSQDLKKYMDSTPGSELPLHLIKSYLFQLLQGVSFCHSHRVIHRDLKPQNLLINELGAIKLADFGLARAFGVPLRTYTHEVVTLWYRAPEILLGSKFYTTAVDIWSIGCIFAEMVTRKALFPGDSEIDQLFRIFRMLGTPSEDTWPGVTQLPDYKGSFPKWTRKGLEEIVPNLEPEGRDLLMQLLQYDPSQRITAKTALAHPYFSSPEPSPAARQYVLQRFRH
Cyclin-dependent kinase 4 (Homo sapiens), sequence (P11802 whole entry): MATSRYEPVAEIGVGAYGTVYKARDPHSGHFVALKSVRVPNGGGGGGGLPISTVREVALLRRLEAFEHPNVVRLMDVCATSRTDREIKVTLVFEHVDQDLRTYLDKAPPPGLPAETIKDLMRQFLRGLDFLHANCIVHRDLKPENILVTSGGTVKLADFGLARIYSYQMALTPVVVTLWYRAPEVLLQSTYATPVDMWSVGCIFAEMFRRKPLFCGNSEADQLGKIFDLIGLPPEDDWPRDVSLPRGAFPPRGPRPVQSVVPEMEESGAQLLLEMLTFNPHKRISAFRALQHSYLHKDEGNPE
Casein kinase I isoform gamma-2 (Homo sapiens), sequence (P78368 whole entry, looked up, canonical isoform): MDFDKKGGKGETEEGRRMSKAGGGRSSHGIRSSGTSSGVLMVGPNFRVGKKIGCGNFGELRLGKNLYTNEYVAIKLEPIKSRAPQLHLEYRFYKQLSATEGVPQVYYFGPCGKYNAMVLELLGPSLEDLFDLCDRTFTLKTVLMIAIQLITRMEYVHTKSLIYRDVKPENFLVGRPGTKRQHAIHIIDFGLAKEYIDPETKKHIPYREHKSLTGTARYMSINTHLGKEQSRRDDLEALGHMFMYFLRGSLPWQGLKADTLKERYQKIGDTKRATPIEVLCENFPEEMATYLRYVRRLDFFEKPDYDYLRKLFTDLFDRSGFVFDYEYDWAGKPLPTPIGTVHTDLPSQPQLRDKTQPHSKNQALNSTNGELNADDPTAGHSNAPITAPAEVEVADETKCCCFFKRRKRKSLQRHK
Cyclin-dependent kinase 5 (Homo sapiens), sequence (Q00535 whole entry, looked up): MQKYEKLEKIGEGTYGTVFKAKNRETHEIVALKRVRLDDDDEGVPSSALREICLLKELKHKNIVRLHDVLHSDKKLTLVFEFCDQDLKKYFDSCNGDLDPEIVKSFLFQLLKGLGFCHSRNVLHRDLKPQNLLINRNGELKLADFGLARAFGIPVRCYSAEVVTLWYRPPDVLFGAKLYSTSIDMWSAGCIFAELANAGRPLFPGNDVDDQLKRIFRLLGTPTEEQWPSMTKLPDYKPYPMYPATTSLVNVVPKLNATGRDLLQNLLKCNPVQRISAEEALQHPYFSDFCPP

SMILES | inhibition [1] | inhibition [2] | inhibition [3] | inhibition [4] | inhibition [5] | inhibition [6] | inhibition [7] | inhibition [8] | inhibition [9] | inhibition [10] | inhibition [11] | inhibition [12] | inhibition [13] | inhibition [14] | inhibition [15] | inhibition [16] | inhibition [17] | inhibition [18] | inhibition [19] | inhibition [20]
CCS(=O)(=O)c1ccc(OC)c(Nc2ncc(-c3cccc(C(C)=O)c3)o2)c1 | 1.92% | 1.93% | 1.37% | 0.64% | 1.52% | 1.87% | 6.76% | 3.84% | 8.73% | 0.35% | 1.82% | 2.53% | 3.06% | 1.03% | 3.09% | 4.78% | 5.56% | 28.6% | 82.8% | 1.61%
CN1CCC(C(=O)Nc2n[nH]c3nc(-c4ccc(O)cc4)c(Br)cc23)CC1 | 2.84% and 1.66% | -0.75% and 1.55% | 3.27% and 0.25% | 7.05% and 10.3% | 43.7% and 42.6% | 16.2% and 18.6% | 63.1% and 63.2% | 9.58% and 5.38% | 38.8% and 32.5% | 12.5% and 12.3% | 56.1% and 53.4% | 48% and 51.8% | 76.6% and 78.3% | 0.17% and 1.86% | 13.3% and 11.5% | 36.9% and 34.2% | 76.5% and 74% | 2.03% and 1.85% | 3.04% and 2.87% | -1.53% and 0.88%
COc1cc2c(cc1Nc1nc(Nc3cccc(F)c3C(N)=O)c3cc[nH]c3n1)N(C(=O)CN1CCN(C(C)C)CC1)CC2 | 5.31% | 3.51% | 7.32% | 2.14% | 0.55% | 3.46% | 1.57% | 0.67% | 0.45% | -1.81% | -0.76% | 1.15% | 1.2% | 0.64% | 0.27% | -4.06% | -0.78% | 6.86% | 45.4% | 0.88%
COc1cc(N2CCN(C(C)C)CC2)ccc1Nc1nc(Nc2cccc(F)c2C(=O)O)c2cc[nH]c2n1 | 4.83% | 1.83% | 4.22% | 1.3% | 1.51% | 1.99% | 5.79% | 4.11% | 4.66% | 4.48% | -1.26% | 2.63% | 2.75% | 1.71% | 2.09% | 5.01% | 4.74% | 5.61% | 41% | 3.73%
NS(=O)(=O)c1ccc(N/N=C2\C(=O)Nc3cccc(CCc4ccncc4)c32)cc1 | 0.54% | 0.32% | 0.29% | 9.4% | 21.9% | 51.4% | 71.6% | 53.5% | 67.7% | 32.4% | 63.6% | 14% | 29.4% | 19.4% | 38.5% | 36.6% | 56.2% | 0.9% | 4.17% | 0.97%
CC1(C)CC(n2cnc(-c3ccc(F)cc3)c2-c2ccnc(N)n2)CC(C)(C)N1 | 0.56% | -0.9% | 5.01% | -0.29% | 0.21% | 1.22% | 0.26% | 1.34% | 0.26% | 2.06% | -0.65% | 1.99% | 2.08% | 0.25% | 0.14% | -2.02% | 1.29% | 0.85% | 0.02% | 0.82%
CS(=O)(=O)Nc1ccc(-c2cc(-c3ccccc3)cc(C(N)=O)c2N)cc1 | 0.9% | 2.42% | 0.43% | 0.06% | -0.25% | 0.21% | 1.06% | 0.2% | 1.37% | -0.04% | -1.91% | 0.62% | 1.63% | 0.11% | 0.2% | -0.52% | -0.55% | 0.11% | 2.34% | 0.2%
COc1ccc(-c2nn3ncccc3c2-c2ccnc(Nc3ccc(F)c(F)c3)n2)cc1 | 3.56% | 3.89% | 3.22% | -0.93% | 2.75% | 0.74% | 3.93% | 3.63% | 3.97% | 1.3% | 0.42% | 0.25% | 1.71% | 0.48% | 1.15% | 5.13% | 3.48% | -1.03% | 0.41% | 2.08%
Nc1nonc1-c1nc2cnccc2n1C1CC1 | 3.78% and -0.61% | 3.26% and -1.06% | 2.82% and 0.84% | 1.19% and -3.89% | 8.14% and 3.98% | 5% and 1.12% | 28% and 29.5% | 5.56% and 1.64% | 23.7% and 19.1% | 3.57% and 1.86% | 4.03% and 3.32% | 1.99% and -2.13% | 2.95% and -0.61% | 3.26% and -1.62% | 16.6% and 12.1% | 0.11% and -4.39% | 1.22% and -0.23% | 0.67% and 3.19% | 17% and 19% | 1.8% and -2.05%
